Rows were chosen to be rich in hits. Some 2.5% of all compounds tested hit in one or more screens of this group.
POLI inh – qHTS for Inhibitors of Polymerase Iota | Potency, µM (series often up to 115 µM), most hits filed as inhibitors | Pol iota fluorescent replication assay, 10 min | AID 588590, 2011 | actives 1% (n = 390,000)
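Fluorescent replication assay read twice, at 0 min and 10 min after adding 50 nM (final) substrate. Enzyme (10 nM) and compounds were first incubated 15 min at room temperature; enzyme-free buffer wells were negative controls.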
Pol eta inh – qHTS for Inhibitors of Polymerase Eta; AID 588591, 2011; recombinant Pol eta, fluorescent DNA replication assay; DNA polymerase eta (Homo sapiens), Q9Y253; Potency, µM (series often up to 114 µM), hits mostly inhibitors; actives 1.2% (n = 390,000)
Target sequence (Q9Y253 whole entry, looked up): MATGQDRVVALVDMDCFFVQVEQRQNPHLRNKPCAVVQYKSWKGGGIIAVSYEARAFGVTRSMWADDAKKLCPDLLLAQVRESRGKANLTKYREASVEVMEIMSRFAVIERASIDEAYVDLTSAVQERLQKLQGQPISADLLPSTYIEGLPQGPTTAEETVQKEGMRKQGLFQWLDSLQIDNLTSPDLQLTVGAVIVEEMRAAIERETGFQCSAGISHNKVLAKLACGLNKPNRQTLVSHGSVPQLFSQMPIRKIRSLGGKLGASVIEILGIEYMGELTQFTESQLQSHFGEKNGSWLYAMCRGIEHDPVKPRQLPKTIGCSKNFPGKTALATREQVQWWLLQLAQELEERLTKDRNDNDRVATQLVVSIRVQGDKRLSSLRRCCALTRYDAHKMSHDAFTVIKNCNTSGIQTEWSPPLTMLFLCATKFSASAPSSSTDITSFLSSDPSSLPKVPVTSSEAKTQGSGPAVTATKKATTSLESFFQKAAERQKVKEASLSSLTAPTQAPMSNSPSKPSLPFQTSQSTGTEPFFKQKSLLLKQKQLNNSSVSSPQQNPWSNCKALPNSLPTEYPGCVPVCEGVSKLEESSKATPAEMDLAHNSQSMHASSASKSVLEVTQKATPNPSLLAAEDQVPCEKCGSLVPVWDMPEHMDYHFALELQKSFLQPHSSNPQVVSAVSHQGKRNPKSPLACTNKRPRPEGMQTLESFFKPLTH
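Fluorescent replication assay: 50 nM final substrate added after a 15 min room-temperature compound preincubation with 10 nM enzyme. Signal taken at 0 min and again at 10 min.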
L3MBTL1 block – qHTS Assay for the Inhibitors of L3MBTL1 | AlphaScreen L3MBTL1–H3K9me1 peptide binding | Potency, µM (highest dose often 57.1 µM), most hits filed as inhibitors | actives 0.66% (n = 230,000); also: nearly all actives have a fitted effect of over 60% in size
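First, the protein-peptide complex forms for 30 min at room temperature (L3MBTL1 50 nM, biotinylated H3K9me1 peptide 75 nM). Next, compounds are pin-transferred and incubated 30 min. Finally, AlphaScreen beads are added and read after 30 min.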
Pol beta inh – qHTS Assay for Inhibitors of DNA Polymerase Beta | Pol beta primer extension/strand displacement, fluorescence kinetic | Potency, µM (series often up to 114 µM), actives largely listed as inhibitors | actives 1.3% (n = 340,000)
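Kinetic readout of DNA synthesis with strand displacement by Pol beta. Compound and 10 nM enzyme sit 15 min at room temperature; 50 nM substrate starts the reaction, read immediately and at 10 min.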
Pol kappa inh – qHTS for Inhibitors of Polymerase Kappa; Potency, µM (doses to about 107 µM), usual class: inhibitors; purified Pol kappa, fluorescent DNA synthesis assay, 10 min; actives 0.53% (n = 400,000)
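50 nM final substrate added after 15 min RT preincubation of 10 nM Pol kappa with compound; fluorescence read at 0 and 10 min.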
WRN helicase inh – qHTS for Inhibitors of WRN Helicase; actives 0.46% (n = 360,000); Potency, µM (top dose mostly 114 µM), actives largely listed as inhibitors; WRN helicase unwinding, fluorescent forked duplex, kinetic; also: nearly all actives have a fitted effect of over 55% in size
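Kinetic red-fluorescence monitoring (525/598 nm) tracks WRN helicase activity after 100 nM fluorophore-quencher forked duplex and 2 mM ATP are added to 20 nM enzyme pretreated 15 min at room temperature with compound.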
Hits are given with their value; – = inactive; ? = inconclusive; · = no result shown; [ ] = another dose, or the depositor's remark. Calls follow the shape of the dose curve; as a rule, active = well fitted curve in the direction sought with a large enough effect; inconclusive = small, poorly fitted or top-dose-only effect, or another doubt; inactive = no such curve, though single readings can be large; an effect the other way counts as inactive or inconclusive.

SMILES | POLI inh | Pol eta inh | L3MBTL1 block | Pol beta inh | Pol kappa inh | WRN helicase inh
COc1ccc(/C=C2\CCC(C3CCCC3)C2=O)cc1 (stereo not drawn) | – | – | · | – | – | –
Cc1ccc(N)cc1S(=O)(=O)N(C)C | – | – | – | – | – | –
Cn1c(SCC(=O)c2ccc3c(c2)Cc2ccccc2-3)nnc1-c1cccc(N)c1 | – | ? | – | 0.159µM | – | –
O=C(/C=C/c1cccs1)NC(=S)NNC(=O)c1ccccc1O | – | – | 35.5µM | – | – | –
CC1C(=O)NN=C1C(=O)N/N=C\c1ccc(O)cc1O (stereo not drawn) | – | – | 28.2µM | – | – | –
COC(=O)c1ccc(CC(=O)c2ccc(O)cc2O)o1 | – | ? | – | – | – | –
Cc1c(CC(=O)NCCCC(=O)O)c(=O)oc2cc3occ(-c4ccccc4)c3cc12 | – | – | · | – | – | –
COc1ccc(C(=O)N/N=C(\C)Cn2nc([N+](=O)[O-])cc2C)cc1 | – | – | – | ? | – | –
CCN(CC)S(=O)(=O)c1cccc(C(=O)N/N=C/c2cccc(O)c2O)c1 | 20µM | – | – | – | – | ?
O=c1c(O[C@@H]2O[C@H](CO)[C@@H](O)[C@H](O)[C@H]2O)c(-c2ccc(O)c(O)c2)oc2cc(O)cc(O)c12 | · | · | · | 1.8µM | · | ·
O=C(CSc1nnc(Nc2ccccc2F)s1)NCc1ccco1 | ? | 14µM | ? | 40µM | ? | ?
CCCC(=O)Nc1sc(C)c(C)c1C#N | – | – | – | – | – | –
CCOc1ccccc1C(=O)NCC(=O)OCC(=O)c1ccc2c(c1)OCCO2 | ? | – | – | 70.8µM | – | –
O=C(NCCC1=CCCCC1)c1ccc2c(c1)ncn2-c1cccc(Cl)c1 | – | – | · | – | – | ·
CN(C)C1CCN(Cc2cc(COCc3ccccc3)c3cccnc3c2O)C1 (stereo not drawn) | – | – | 10µM | · | – | ·
O=c1[nH]c2cc3c(cc2cc1CN(Cc1cccnc1)Cc1nnnn1Cc1ccco1)OCCO3 | 15.8µM | ? | · | 39.8µM | 89.1µM | 56.2µM
CS(=O)(=O)c1ccc(C(=O)OCC(=O)NC23CC4CC(CC(C4)C2)C3)cc1[N+](=O)[O-] | 22.4µM | 15.8µM | – | – | – | –
COc1ccc(CNC(=O)C(=O)NCC2CCCO2)cc1 (stereo not drawn) | ? | – | – | – | – | –
Cc1cc(NC(=O)C2CC=CCC2C(=O)O)no1 (stereo not drawn) | – | ? | – | 22µM | – | –
Cc1cccc2c1-c1sc(C(=O)NCc3ccc(Cl)cc3)cc1CO2 | – | – | · | – | ? | ·
CCOc1ccc(C(=O)Nc2ccc(N3CCN(C(=O)c4ccco4)CC3)cc2)cc1Br | 25.1µM | ? | · | · | – | ?
O=C(O)/C(=C\c1ccc(Br)cc1)c1ccc(S(=O)(=O)N2CCCCC2)s1 | ? | ? | – | 28.2µM | – | –
O=[N+]([O-])c1ccc(-c2c[nH]c(=S)[nH]2)cc1 | ? | 40µM | ? | ? | ? | –[11.6 µM]
C=C(C)COc1ccc2oc(C)c(C(=O)OCCOC)c2c1 | 89.1µM | – | – | – | – | –
CC(=O)c1cccc(S(=O)(=O)NC(C)C2CC3CCC2C3)c1 (stereo not drawn) | ? | ? | · | 22µM | – | ?
SMILES | POLI inh | Pol eta inh | L3MBTL1 block | Pol beta inh | Pol kappa inh | WRN helicase inh
CC1CN(C2=Nc3cccc4cccc2c34)CC(C)O1 (stereo not drawn) | 25.1µM | – | – | – | – | –[11.6 µM]
O=[N+]([O-])c1ccccc1/C=C/C=N/n1c(-c2cc(-c3ccccc3)n[nH]2)n[nH]c1=S | ? | 31.6µM | ? | 10µM | – | –
COc1cccc(/C=C2\Oc3cc(OC(=O)N4CCOCC4)ccc3C2=O)c1 | – | – | – | – | – | –
CCc1ccccc1NC(=O)C1CC(c2ccc(OC)cc2)=NO1 (stereo not drawn) | ? | – | · | – | – | –
O=C(COc1ccc2ccccc2c1)N1c2ccccc2Sc2ccccc21 | – | – | – | – | – | –
O=C(NCc1ccc2c(c1)OCO2)c1cccc2c1C(=O)N(C1CCCCC1)C2 | – | – | – | – | – | –
Oc1c(Br)cc(/C=N/n2c(-c3ccccc3)n[nH]c2=S)c(O)c1Br | ? | 10µM | – | – | 39.8µM | ?
CCOc1ccc(/C=N/NC(=O)c2cc3c(OC)cc(OC)cc3[nH]2)cc1OC | – | ? | · | ? | – | –
FC(F)(F)c1nnc2ccc(NCn3nnc4ccccc43)nn12 | – | 89µM | ? | – | – | –
CCOc1ccc(C(=O)Nc2ccc(C(=O)OCc3cc(=O)n4c(C)csc4n3)cc2)cc1 | ? | – | · | 17.8µM | – | ·
COC(=O)c1ccc(COc2ccccc2/C=C(\C#N)C(=O)NC(C)C)cc1 | – | – | – | – | – | –
CCN1C(=NCCc2ccc([N+](=O)[O-])cc2)N[C@@H](c2ccccc2)[C@H](C(=O)OC)[C@H]1C | – | – | – | – | – | –
O=C(N=Nc1c(O)[nH]c2ccc(F)cc12)c1ccc(NS(=O)(=O)c2cccs2)cc1 | – | ? | – | · | – | –
CN(C)S(=O)(=O)N(CC(=O)N(Cc1ccccc1)Cc1ccccc1)c1ccccc1 | ? | ? | · | 22µM | ? | –
S=c1[nH]nc(-c2cccc(Cl)c2)n1/N=C/c1ccco1 | ? | ? | · | ? | – | –
CCCn1cnc2c(SCc3ccccc3Cl)nc(N)nc21 | – | – | · | · | – | –
Cc1nc2ccc(NC(=S)NCCCO)cc2nc1C | 18µM | ? | – | – | – | –
COc1ccc([N+](=O)[O-])c2c1CCN2C(=O)CC[C@H](N)C(=O)O | · | · | · | · | –[19.4 µM] | ·
C/C(=N/NC(=O)CN1CCN(S(=O)(=O)c2ccc(C)cc2)CC1)c1ccco1 | – | – | – | – | – | –
NC(=O)c1c(NC(=O)c2cc3ccccc3o2)sc2c1CCC2 | ? | ? | – | 50µM | – | –
CC[n+]1c(/C=C/Nc2ccccc2)sc2ccccc21 | ? | – | – | – | – | –
O=c1ccc2ccc(O)c(O)c2o1 | 24µM | ? | · | 14µM | 9.5µM | ·
O=C(O)Cc1cn(Cc2ccc(F)cc2)c2ccccc12 | – | – | – | – | – | –
O=C(O)c1cccc(N2CCCC2=O)c1 | ? | – | – | – | – | –
O=C(NC1CCCN(Cc2ccccc2F)C1)c1cccc(N2CCCC2=O)c1 (stereo not drawn) | – | – | · | – | – | –
O=C1C2C3C=CC(C3)C2C(=O)N1c1ncn[nH]1 (stereo not drawn) | ? | ? | – | 40µM | – | –

Screening results: PubChem, National Center for Advancing Translational Sciences (NCATS)
